# Assay results reported in PubChem BioAssay AID1878 (Sanford-Burnham Center for Chemical Genomics, 2009).
# The whole screen tested about 1,000 compounds, of which about 200 (20%) were called active. Not all results are given here. Results with a measured potency or affinity are listed apart. Unmarked numbers belong to inactive results. No stated cut-off is given here; in the data, active means inhibition above about 55%; inactive means the rest.
# Target: Dual specificity protein phosphatase 3 (Homo sapiens) (UniProt P51452)
# Sequence (P51452 whole entry, looked up): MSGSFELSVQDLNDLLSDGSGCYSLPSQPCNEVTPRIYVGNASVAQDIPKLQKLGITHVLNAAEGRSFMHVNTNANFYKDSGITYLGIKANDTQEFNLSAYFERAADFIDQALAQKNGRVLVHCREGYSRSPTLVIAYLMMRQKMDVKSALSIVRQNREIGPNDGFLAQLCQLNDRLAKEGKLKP
# Experiment: VHR1 phosphatase inhibitors, biochemical (AID 1878)
# Details: recombinant VHR phosphatase, fluorogenic substrate; at 13.3 µM; hits give high values
row,SMILES,inhibition
1,COc1cc(NC(=O)CSc2ncnc3sc4c(c23)CCCC4)c(C(=O)O)cc1OC,55.5% (active)
2,CC1=C(C(=O)OC(C)C)C(c2ccc3c(c2)OCO3)NC(=O)N1 (stereo unspecified),-7.6%
3,O=C(Nc1cccc2cccnc12)c1cccc(Cl)c1,2.2%
4,O=C1CN(C(=O)c2ccccc2)C(c2ccccc2)c2cc(F)ccc2N1 (stereo unspecified),-4.4%
5,COc1ccc(CN2CCNC(=O)C2CC(=O)NCC2CCOCC2)c(C)c1C (stereo unspecified),15.1%
6,CN(C)C(=O)OCC1COc2ccccc2O1 (stereo unspecified),0.1%
7,N#Cc1c(N2CCCC(O)C2)nc(N)c2c(N)nc3c(c12)CC(=O)N3C12CC3CC(CC(C3)C1)C2 (stereo unspecified),-7.9%
8,CCC1CCCCN1CCCNC(=O)CS(=O)Cc1nc(-c2ccc(OC)c(OC)c2)oc1C (stereo unspecified),15.7%
9,CCCCN(C)CCNC(=O)CCn1nc(-c2ccc(C)cc2)ccc1=O,49.7%
10,Cc1ccccc1CCN1CCCC(CN(C)C(=O)C(=O)c2ccco2)C1 (stereo unspecified),9.9%
11,O=C(Cn1c(=O)c2cccn2c2ccccc21)NCCCN1CCCCC1,2%
12,Cn1nc(C(=O)NCCCN2CCCCC2)c2c1-c1ccccc1S(=O)(=O)C2,-6.6%
13,C[n+]1cccc(C(=O)Nc2ccccc2)c1,13.8%
14,O=C(Cn1cnc2c(oc3nc4c(cc32)CCCC4)c1=O)Nc1cccc(Cl)c1,37.7%
15,COC(=O)CCCC(=O)N1CCC(n2nccc2NC(=O)CCOc2ccccc2)CC1,7.4%
16,COc1ccccc1CN1CC(C(=O)NCc2ccc(C)c(F)c2)CCC1=O (stereo unspecified),-6.8%
17,C=CCN(C(=O)CNC(=O)c1cccs1)C(C(=O)NC(C)(C)C)c1ccccc1 (stereo unspecified),-6%
18,C=CCn1c(=O)c2c(nc3n2CCCN3Cc2ccccc2)n(C)c1=O,-4%
19,CN(C)c1ccc(N=Cc2cccn2C)cc1,0.6%
20,COc1cccc(COC(=O)C2CCN(C(=O)c3ccccc3C)CC2)c1OC,-4.4%
21,O=C(CSc1n[nH]c(-c2ccccc2O)n1)NC1CCCCC1,2.6%
22,COc1ccnc2c1c(=O)n(Cc1ccc(Cl)cc1)c(=O)n2C,0.3%
23,O=C(COc1ccccc1)NCCc1cnc[nH]1,-4.2%
24,CCN1CCN(CCCNC(=O)CNC(=O)c2nn(-c3ccc(OC)cc3OC)c(=O)c3ccccc23)CC1,38.3%

row,SMILES,inhibition
1,Cc1c(CCCN)c2ccccc2n1Cc1ccccc1,-12.5%
2,COc1cc2c(cc1OC)-c1cc(Nc3cccc(F)c3)nc(=O)n1CC2,14.3%
3,COc1cc(N=Cc2c(CO)cnc(C)c2O)cc(OC)c1OC,-8.3%
4,Cc1ccccc1NC(=O)CN1C(=O)S/C(=C\c2ccc(-c3cc(C(=O)O)ccc3C)o2)C1=O,67.4% (active)
5,Cc1c(C)c2ccc(OCC(=O)NCCCn3ccnc3)c(C)c2oc1=O,-9.5%
6,CN(C)CCNC(=O)c1cccc(S(=O)(=O)Nc2ccc(F)cc2)c1,-5.8%
7,CC1=C(C(=O)OCc2ccccc2)C(c2ccc([N+](=O)[O-])cc2)NC(=O)N1C (stereo unspecified),2.8%
8,CCOc1ccc(CCNC(=O)CS(=O)Cc2nc(-c3ccc(OC)c(OC)c3)oc2C)cc1OCC (stereo unspecified),8.4%
9,OCCC1CCCCN1CC(O)COCc1ccc(Cl)cc1 (stereo unspecified),-7.1%
10,O=C(Nc1ccc(C(=O)N2CCN(c3ccc(F)cc3)CC2)cc1)C1=CSCCO1,4.8%
11,CCOC(=O)c1c(C)[nH]c(C)c1S(=O)(=O)NC1CCN(C(=O)OCC)CC1,-2%
12,Cc1cc(C(=O)N/N=C/c2cc([N+](=O)[O-])cc(C)c2O)n[nH]1,76.1% (active)
13,Cn1cc(Cl)c(C(=O)Nc2nccs2)n1,25.2%
14,CCc1nn(CC(=O)NCc2ccccc2Cl)c(=O)c2cccn12,17.5%
15,COc1cc(C(=O)OC2C[C@H]3CC[C@@H](C2)N3C)ccc1O (stereo partly specified),-1.1%
16,CN1CCN(c2nc(-c3ccccc3Cl)nc3ccccc23)CC1,5.7%
17,CCc1ccccc1S(=O)(=O)c1c(C)cc(C)nc1Cl,-1.3%
18,N#Cc1c(N2CCCC2)nc(N)c2c(N)nc(N3CCCC3)cc12,78.3% (active)
19,CC(C)(C)c1cc(=O)n2[nH]c(N)nc2n1,-15.2%
20,COc1ccc(CC(=O)N/N=C(\C)CC(=O)Nc2ccc(N(C)C)cc2)cc1,-12.6%
21,CN(C)c1ccc(NS(=O)(=O)c2cc3c4c(c2)CC(=O)N4CCC3)cc1,-8%
22,CCOCCCNC(=O)c1cn(C)c2ccc(S(=O)(=O)N3CCCCC3)cc2c1=O,12.7%
23,Cc1cc(C)c(S(=O)(=O)NCC2CCC(C(=O)NCCCN3CCC(C)CC3)CC2)c(C)c1 (stereo unspecified),-3.9%
24,NC(=O)c1cc2ccccc2o/c1=N\NC(=O)c1ccccc1O,98.4% (active)

row,SMILES,inhibition
1,O=S(=O)(NCCc1csc(-c2cccnc2)n1)c1ccc(F)cc1,-3.7%
2,COC(=O)c1ccc(CNC(=O)C2CCC(=O)N(Cc3ccccn3)C2)cc1 (stereo unspecified),-6%
3,CN(C)S(=O)(=O)c1ccc(C(=O)N2CC(=O)Nc3ccc(F)cc3C2c2ccc(F)cc2)cc1 (stereo unspecified),26.6%
4,O=C(Nc1ccc(-n2nncc2-c2ccco2)cc1)c1cc2ccccc2oc1=O,96.1% (active)
5,CCOc1ccc(C(=O)NC2CCN(CC(=O)NCc3ccccc3)CC2)cc1,-7.3%
6,COC(=O)c1cc(S(=O)(=O)N2CCCCC2)c[nH]1,4.2%
7,COc1ccccc1CNC(=O)C1Cc2cc(S(=O)(=O)N3CCCCC3)ccc2N1C(C)=O (stereo unspecified),28.1%
8,CCOC(=O)c1ccc(NC(=O)CSc2nnc(CNC(=O)c3ccco3)o2)cc1,28.4%
9,O=C(Nc1ccnn1C1CCN(C2CCCC2)CC1)c1ccccc1,-11.4%
10,O=C(NCCN1CCOCC1)C(=O)NCC1OCCCN1S(=O)(=O)c1ccc(F)cc1 (stereo unspecified),-15.9%
11,Cc1cccc(NC(=O)Cc2nnc(NC(=O)Nc3ccccc3F)s2)c1,16.3%
12,CC1CCN(CCc2nc3cc(NC(=O)C(C)C)ccc3n2C)CC1,9.3%
13,COCCN(C(=O)c1ccc(OC2CCN(S(=O)(=O)N(C)C)CC2)cc1)C(C)C,-6.4%
14,O=C(N/N=C/c1cc(Br)cc([N+](=O)[O-])c1O)c1ccc(NC(=O)c2ccc(F)cc2)cc1,95.6% (active)
15,O=C(NCCc1ccccc1)C1CC(=O)N(CCc2ccccc2)C1 (stereo unspecified),-8.3%
16,CC(C)[C@H](NC(=O)C1CCN(S(=O)(=O)c2ccccc2)CC1)C(=O)NCc1ccccc1,12.2%
17,COc1cc(/C=C2/C(=O)N(c3cccc(Br)c3)N=C2C)cc(OC)c1O,6.8%
18,COc1cc(C(=O)NCCC(=O)NCc2c(F)cc(F)cc2F)cc(OC)c1OC,21.2%
19,COC(=O)C1CCN(Cc2c(C(=O)N3C[C@@H](C)O[C@@H](C)C3)nc3ccc(Cl)cn23)CC1,19%
20,Cc1nc2ccccc2c(=O)n1NC(=O)c1ccccc1,-2%
21,Oc1cccc2ccc(/C=C/c3ccccc3Cl)nc12,-3.4%
22,Cc1csc(NC(=O)CCCC(=O)O)c1-c1nc2ccccc2s1,98.8% (active)
23,COc1ccc(CCNC(=O)CCNC(=O)N2CC(=O)Nc3ccccc32)cc1OC,-7.1%
24,O=C(COC(=O)CNC(=O)c1ccc(Cl)cc1Cl)Nc1ccc(N2CCOCC2)cc1,1.8%

row,SMILES,inhibition
1,Oc1ccc(-c2nc3ccccc3nc2-c2ccccc2)cc1,-3.2%
2,Cc1cc(NC(=O)C2CCCCC2)ncc1NC(=O)c1ccccn1,9%
3,Cc1nc2sccn2c(=O)c1S(=O)(=O)Nc1ccc(N2CCN(S(C)(=O)=O)CC2)cc1,-12.5%
4,CCN1CCN(CCCNC(=O)CN2C(=O)c3cccnc3Oc3ccc(Cl)cc32)CC1,14%
5,CC1CCCCN1CC(O)COc1ccc(OCC(O)CN2CCCCC2C)cc1 (stereo unspecified),-5.3%
6,C/C(N)=C(/C#N)C(=O)COC(=O)c1cc(-c2ccc(Br)cc2)nc2ccccc12,-2.7%
7,O=C(CCC(=O)c1ccc(F)cc1)NCc1ccccc1C(F)(F)F,2.4%
8,O=C(O)CCCNc1cc(N2CCC3(CC2)OCCO3)c2noc3c2c1C(=O)c1ccccc1-3,12.8%
9,O=C1CCC(C(=O)N2CCCC2)CN1Cc1cccc(C(F)(F)F)c1 (stereo unspecified),-14.6%
10,Cc1ccc(NC2CCCN(C(=O)c3ccccn3)C2)cc1C (stereo unspecified),-5.3%
11,COc1ccc(C(=O)/C=C2/C(=O)Nc3ccccc32)cc1OC,13.2%
12,O=C(Cn1c(=O)c2c3c(sc2n(Cc2ccccc2)c1=O)CCCC3)NCCO,-0.2%
13,COc1ccc(OC)c(-c2csc(NC(=O)Cc3ccc(F)cc3)n2)c1,0.5%
14,COc1cccc(CNCCc2ccc3c(c2)OCO3)c1OC,26.4%
15,Cc1cc(NC(=O)CCCN2C(=O)/C(=C\c3cccs3)SC2=S)no1,-12%
16,COc1ccc2nc(C)cc(SCC(=O)N/N=C/c3c(OC)ccc4ccccc34)c2c1,92% (active)
17,Cc1c(NC(=O)c2ccc(Cl)c(S(=O)(=O)N3CCCCC3)c2)c(=O)n(-c2ccccc2)n1C,-10.6%
18,CC(=O)N1CCN(c2ccc(NCc3cccc4ccccc34)cc2)CC1,3.9%
19,COc1cccc(CNc2cc(C)ccn2)c1O,-6.7%
20,CCCC(=O)Nc1c(-c2ccc(C)cc2)c(=O)c2ccccc2n1C,2.1%
21,CC(C)(C)C(=O)NN=C1CCC(c2ccccc2)CC1 (stereo unspecified),-3.9%
22,COc1cccc(-c2nc(CS(=O)(=O)CC(=O)N3CCCCC3)c(C)o2)c1,-1%
23,COCCNC(=O)CN1N=C(c2ccc(C)cc2)CCC1=O,6.3%
24,O=C(O)CCCN1C(=O)c2ccccc2Sc2ncccc21,2.1%
